In PubChem BioAssay (NCI):
This is part of a sample that, as a whole, favours compounds with a hit. Of some 83,000 tested, about 20% had one in any assay.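 A percent growth of 40 corresponds to 60% growth inhibition; 0 means no net growth; -100 means all cells died. Active threshold: below 10.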 A number with no mark means an inactive call. Calls of active or inactive are those of the source.

How the values were obtained:
Assay in all cases: NCI-60 one-dose screen, 48 h (100 = growth as untreated, 0 = no growth, -100 = all killed)
Details in all cases: 10 µM unless noted
DU-145 prostate = test system: DU-145 prostate
K-562 leukemia = test system: K-562 leukemia
MALME-3M melanoma = test system: MALME-3M melanoma
MDA-MB-231 breast = test system: MDA-MB-231 breast
RXF 393 renal = test system: RXF 393 renal
SF-268 CNS = test system: SF-268 CNS
SF-295 CNS = test system: SF-295 CNS
SF-539 CNS = test system: SF-539 CNS
UACC-257 melanoma = test system: UACC-257 melanoma
M14 melanoma = test system: M14 melanoma

SMILES	growth (DU-145 prostate)	growth (K-562 leukemia)	growth (MALME-3M melanoma)	growth (MDA-MB-231 breast)	growth (RXF 393 renal)	growth (SF-268 CNS)	growth (SF-295 CNS)	growth (SF-539 CNS)	growth (UACC-257 melanoma)	growth (M14 melanoma)
COC1=CC(c2ccc[nH]2)=N/C1=C\c1[nH]c(C)c(CC(=O)NCc2ccccc2)c1C	34.7%	0.172% (active)	-42.2% (active)	0.672% (active)	30.5%	11.3%	-55.5% (active)	2.49% (active)	-19.4% (active)	-49% (active)
COC(=O)/C=C1/SC(=Nc2cccc(OC)c2)N(CCc2c[nH]c3ccc(O)cc23)C1=O	33.1%	34.1%	79.5%	66.6%	52.6%	67%	81.4%	72.4%	57.7%	51.3%
CCCCC1=C(P(=O)(O)O)N[C@H](C(=O)O)CS1	104%	93.1%	96.3%	90.6%	93.5%	98.6%	85.9%	93.1%	86.6%	92.7%
Cc1cc(C(=O)O)c(C)n1-c1cccc(C(=O)O)c1	16.9%	63.3%	113%	96.8%	61.8%	84.5%	61.3%	102%	70.1%	90.9%
N#Cc1ccc2c(c1)C(=O)c1c-2n(CCCN)c(=O)c2cc([N+](=O)[O-])ccc12	-100% (active)	-100% (active)	-82.3% (active)	-100% (active)	-87.9% (active)	-92.1% (active)	-73.9% (active)	-98.2% (active)	-100% (active)	-100% (active)
Cc1cccc(/C=C/c2c(C(=O)/C=C/c3ccccc3)c(C)nc3ccccc23)c1	-62% (active)	3.77% (active)	-79.3% (active)	-14.1% (active)	-83% (active)	37.7%	-18.8% (active)	-84.9% (active)	-31.1% (active)	-12.8% (active)
CCCCCN1C(=O)/C(=c2\sc3n(c2=O)C2C(NN=3)N(CC)C(=O)N2CC)c2ccccc21 (stereo not given)	-67.1% (active)	-71.9% (active)	-32.4% (active)	-30.8% (active)	-28.9% (active)	-2.82% (active)	-24.8% (active)	-90.2% (active)	31.5%	-9.92% (active)
Cc1ccccc1/C=C/C(=O)c1cccc(OCCCOc2cccc(C(=O)/C=C/c3ccccc3C)c2)c1	102% [3 µM]	73.6% [3 µM]	108% [3 µM]	94.8% [3 µM]	98.3% [3 µM]	99.4% [3 µM]	90.6% [3 µM]	103% [3 µM]	103% [3 µM]	103% [3 µM]
COc1cc(C2CC(c3ccc(Nc4nc(Nc5ccc(Cl)cc5)nc(Nc5ccc(Cl)cc5)n4)cc3)=NN2C(C)=O)cc(OC)c1OC (stereo not given)	115%	73.5%	99.2%	102%	92.4%	106%	102%	98.7%	103%	102%
CC(=O)N1N=C(c2ccc(C(F)(F)F)c(F)c2)CC1c1[nH]c(C)c(C(=O)NCC(F)(F)F)c1C (stereo not given)	85.5%	97.6%	43.5%	38.8%	31%	60.7%	70.9%	56.3%	91.6%	78.8%
COc1cc(-c2nccc3[nH]c(-c4ccc5cc[nH]c5c4)nc23)cc(OC)c1OC	18.2%	-14.4% (active)	21.7%	-20.3% (active)	18%	19.3%	-59.4% (active)	-19.5% (active)	29.6%	4.35% (active)
c1ccc(Cn2cc3c(c2)-c2oncc2CC3)cc1	19.6%	13.9%	86%	8.74% (active)	0.371% (active)	37.2%	20.3%	-9.18% (active)	82.8%	19.9%
CN1C(=O)/C(=C\c2c(Cl)cccc2Cl)c2ccccc21	99.6%	30.7%	79%	87.2%	85.1%	87.2%	86.3%	87.1%	87.2%	75.5%
O=C(Nc1nc2ccccc2s1)c1ccc(F)cc1	108%	90%	96.2%	95.5%	107%	114%	103%	102%	108%	110%
CC(=O)Oc1ccc(C)cc1C	110%	101%	104%	104%	114%	104%	106%	99%	106%	103%
Nc1c(C(=O)Nc2ccncc2)sc2nc3c(cc12)C(O)CCC3 (stereo not given)	96.8%	88.7%	118%	96.8%	107%	95.1%	106%	96.2%	96.3%	114%
O=C(CN1C(=O)S/C(=C\c2ccccc2)C1=O)Nc1ncc(Cc2ccccc2Cl)s1	87%	97.3%	104%	101%	125%	87.9%	100%	94.8%	96.9%	102%
COC1=CC(c2ccc[nH]2)=N/C1=C\c1[nH]c(C)c(C)c1CCC(=O)OCc1ccccc1	18.4%	-7.62% (active)	-64.8% (active)	-49.5% (active)	-35.2% (active)	5.89% (active)	-60.1% (active)	-52.3% (active)	-49% (active)	-60.8% (active)
C=C1C(=O)O[C@H]2[C@H]1CC/C(COC(=O)/C=C\C(=O)NCc1ccc(Cn3c(=O)sn(CCI)c3=O)cc1)=C\CC[C@@]1(C)O[C@@H]21	34.4%	4.34% (active)	-30% (active)	64.6%	11.6%	70.2%	105%	52%	67.7%	36.2%
CNc1nnc2n(-c3ccccc3)c(=O)c3cnn(-c4ccccc4)c3n12	102%	85.7%	131%	103%	98.2%	96.1%	78.8%	83.5%	95.7%	79.1%
Nc1[nH]n2cc(-c3ccccc3)nc2c1N=Nc1ccc(S(N)(=O)=O)cc1	42.9%	32.9%	25.6%	20%	6.61% (active)	36.5%	48%	19.6%	68.9%	31.4%
COc1cc(/C=C2/C=C(c3ccccc3)N(CCc3ccc(S(N)(=O)=O)cc3)C2=O)cc(OC)c1OC	109%	93.6%	84.2%	96.8%	96.1%	107%	99.2%	101%	84%	89.8%
O=C(CSc1nc2sc3c(c2c(=O)n1-c1ccccc1)CCCCC3)N/N=C/c1cccc([N+](=O)[O-])c1	16.5%	56.3%	74.6%	51.1%	61.5%	44.3%	76.3%	0.0053% (active)	66.1%	71.1%
Cn1cc(-c2csc(-c3c[nH]c4ccccc34)n2)c2cnccc21	20.9%	-28.1% (active)	-79% (active)	-37.4% (active)	-84% (active)	54.6%	-69.7% (active)	-88.4% (active)	90.9%	-80.2% (active)
Cc1cc(S(=O)(=O)/N=C(\N)n2nc(C)c(C)c2C)c(SCc2ccccc2)cc1Cl	98.1%	30.9%	94.1%	89.6%	72.9%	86.6%	54.3%	98.8%	73.4%	74.6%
N#Cc1nc(-c2ccccc2)oc1S(=O)(=O)N1CCN(c2ccccc2)CC1	107%	34.9%	90.1%	105%	114%	107%	105%	100%	92.7%	81.1%
CS(=O)(=O)c1ccc(-c2cnn3ccc(-c4cccc(S(=O)(=O)C5CC5)c4)nc23)cc1	61.7%	78%	50.2%	53%	22.2%	45.5%	56.9%	60.8%	58.3%	64.3%
